A short description of experiment [1]: AP1 Signaling Pathway (AID 357).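 Note: ME-180 reporter cells stimulated with EGF at its EC50 level; % is set by controls: 0 for no effect and ±100 for the full control effect.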 The procedure, abridged:
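AP-1-bla ME-180 cells, Opti-MEM + 0.5% dialyzed FBS, plated overnight 37 °C. Cpd titration + EC50 EGF, 5 h 37 °C. CCF4 2.5 h RT; ex 405, em 460/530 ratio → %activity, AC50.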

The target of experiment [2] is Cytochrome P450 1A2 (Homo sapiens) (UniProt P05177). Description: p450-cyp1a2 (AID 410; calls by dose curve; note: potency is the fitted concentration of half-maximal effect;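 for activity change, negative = inhibition: -100% = full effect of reference inhibitor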). The procedure, abridged: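 Read-out is luminescence from luciferin produced by CYP1A2 demethylation of Luciferin-ME (100uM, at Km). Detection reagent stopped the 60 min NADPH-dependent reaction; signals were normalized to 57 uM furafylline.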
Sequence of Cytochrome P450 1A2 (Homo sapiens) (P05177 whole entry, looked up): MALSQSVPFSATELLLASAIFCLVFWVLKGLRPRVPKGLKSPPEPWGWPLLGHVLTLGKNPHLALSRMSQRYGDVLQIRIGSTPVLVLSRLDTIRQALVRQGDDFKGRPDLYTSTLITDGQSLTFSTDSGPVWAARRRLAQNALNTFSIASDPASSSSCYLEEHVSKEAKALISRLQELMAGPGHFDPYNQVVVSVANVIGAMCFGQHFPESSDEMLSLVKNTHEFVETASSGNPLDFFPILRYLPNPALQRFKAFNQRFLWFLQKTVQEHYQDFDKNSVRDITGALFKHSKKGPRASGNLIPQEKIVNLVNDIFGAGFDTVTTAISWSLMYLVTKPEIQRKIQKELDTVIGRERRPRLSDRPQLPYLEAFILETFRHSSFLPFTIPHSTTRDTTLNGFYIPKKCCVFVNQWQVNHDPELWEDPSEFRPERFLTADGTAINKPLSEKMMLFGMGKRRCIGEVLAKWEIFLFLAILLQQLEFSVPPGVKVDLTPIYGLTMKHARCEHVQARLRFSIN
Experiment [3] in a line: Stat Signaling Pathway (AID 446).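 Note: ME-180 cervical cancer cells given 40 pM IL-6 alongside compound; SIE-controlled beta-lactamase reporter measured as 460/530 nm FRET emission ratio; % is set by controls: 0 for no effect and ±100 for the full control effect.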 The procedure, abridged: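 Emission at 460 and 530 nm (excitation 405 nm) reports SIE-controlled beta-lactamase in ME-180 cells. Cells received compound with 40 pM IL-6 for 5 hrs at 37 C; data scaled between 300 pM IL-6 and 125 nM JAK-inhibitor controls.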
The target of experiment [4] is Mitogen-activated protein kinase 10 (Mus musculus) (UniProt Q61831). Description: JNK3 AlphaScreen Assay (AID 530).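 Note: kinase came from lysate of stimulated human HepG2 cells; signal reports phosphorylation of biotinylated GST-cJun 1-79 at Ser73 with 10 µM ATP; % is set by controls: 0 for no effect and ±100 for the full control effect.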 The procedure, abridged: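 Biotinylated GST-cJun(1-79) served as substrate for JNK3 in HepG2 lysates stimulated with IL-1beta and TNF-alpha. ATP was 10 uM final, pH 7.6. Ser73 phosphorylation was quantified by AlphaScreen (680 nm excitation).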
Experiment [5] concerns the target 3',5'-cyclic-AMP phosphodiesterase 4B (Homo sapiens) (UniProt Q07343). Description: qHTS Assay for Inhibitors of PDE-IV (AID 607; active = well fitted activation curve with a large enough effect in the main read-out, with a control signal flat, not every such curve was filed as active; note: % of control where 0% means no effect). The method, boiled down: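 The readout is membrane depolarisation from a cAMP-sensing CNG channel, detected with a potential dye at ex 535/em 590. Cells were HEK293-derived (endogenous PDE-IV) at 1000 cells/well, titrated up to 22.9 uM final.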
(qHTS replaces the single test concentration by a dilution series.)

Experiment [6] deals with Cytochrome P450 3A4 (Homo sapiens) (UniProt P08684). Description: qHTS Assay for Activators of Cytochrome P450 3A4 (AID 885; active = well fitted curve in the direction sought with a large enough effect; an effect the other way counts as inactive or inconclusive; note: nearly all actives have a fitted effect of over 65% in size). The procedure, abridged:
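Activators are scored by enhanced luminescence from CYP3A4 conversion of luciferin-PPXE (25uM, equal to KM) to luciferin, after 60 min at RT with an NADPH-regenerating system.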

Experiment [7] in a line: qHTS Assay for Lipid Storage Modulators (AID 1519; calls by dose curve). Particulars: Drosophila S3 cells, BODIPY lipid droplet/cell ratio, laser cytometry, cells loaded with oleic acid; for activity change, negative = inhibition: at 25.7 µM (top of the series). The procedure, abridged: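 Cells seeded at 5,000 per well were treated with compounds over a concentration series and loaded with oleic acid (400 uM, as added). Lipid droplet fluorescence (488 nm excitation, 500-530 nm channel) was read by laser-scanning cytometry and normalized to 20 uM Triacsin C.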

Experiment [8] concerns the target Ubiquitin carboxyl-terminal hydrolase 1 (Homo sapiens) (UniProt O94782). Description: Inhibitors of USP1/UAF1: Pilot qHTS (AID 504865; active = well fitted curve in the direction sought with a large enough effect; an effect the other way counts as inactive or inconclusive;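 note: rhodamine fluorescence freed from ubiquitin-rhodamine substrate followed over time; top concentration of the series differs between compounds; % is set by controls: 0 for no effect and ±100 for the full control effect; nearly all actives have a fitted effect of over 35% in size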). The method, boiled down:
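Kinetic fluorescence assay: 1nM USP1/UAF1, 15 min compound preincubation, then 150nM Ub-Rho; 480/540 nm.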

In experiment [9] the target is Luciferin 4-monooxygenase (Photinus pyralis) (UniProt P08659). Description: Biochemical firefly luciferase enzyme assay for NPC (AID 624030; active = well fitted curve in the direction sought with a large enough effect; an effect the other way counts as inactive or inconclusive;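 note: purified P. pyralis luciferase at 10 nM with luciferin and ATP substrate; 0% = DMSO and -100% = full luciferase inhibition by PTC124 control; nearly all actives have a fitted effect of over 70% in size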). The method, boiled down: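 Counter-screen for direct inhibition of the luciferase enzyme by approved-drug library compounds, run at 10 nM enzyme in 50 mM Tris acetate (final). Luminescence was read within 5 min of enzyme-buffer addition and normalized to PTC124 versus DMSO (0%).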
Sequence of Luciferin 4-monooxygenase (Photinus pyralis) (P08659 whole entry, looked up): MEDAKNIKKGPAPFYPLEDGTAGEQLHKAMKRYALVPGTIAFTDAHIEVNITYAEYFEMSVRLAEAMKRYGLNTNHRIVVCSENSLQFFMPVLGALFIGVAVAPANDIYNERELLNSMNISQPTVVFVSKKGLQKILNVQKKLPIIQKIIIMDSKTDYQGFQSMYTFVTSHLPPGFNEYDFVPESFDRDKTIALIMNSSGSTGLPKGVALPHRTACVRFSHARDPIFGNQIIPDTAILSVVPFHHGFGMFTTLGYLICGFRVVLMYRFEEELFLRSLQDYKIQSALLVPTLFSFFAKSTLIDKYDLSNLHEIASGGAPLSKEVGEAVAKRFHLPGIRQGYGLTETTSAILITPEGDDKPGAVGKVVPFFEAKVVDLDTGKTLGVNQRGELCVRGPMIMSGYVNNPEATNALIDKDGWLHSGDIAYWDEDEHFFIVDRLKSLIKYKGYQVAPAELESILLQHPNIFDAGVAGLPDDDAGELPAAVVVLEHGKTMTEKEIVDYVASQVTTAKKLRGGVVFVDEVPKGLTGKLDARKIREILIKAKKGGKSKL

Experiment [10] can be described thus: qHTS profiling for inhibitors of Plasmodium falciparum proliferation (AID 504749; active = well fitted curve in the direction sought with a large enough effect; an effect the other way counts as inactive or inconclusive; note: nearly all actives have a fitted effect of over 60% in size; note: potency is the fitted concentration of half-maximal effect;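 for activity, negative = inhibition: 0% = DMSO vehicle and full inhibition = artemisinin control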). The conditions noted are these: P. falciparum in erythrocytes, SYBR Green DNA, 72 h. The method, boiled down: (§1)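 Fluorescence of SYBR Green-bound parasite DNA, read at 485/535 nm, served as the growth measure. Infected erythrocytes were cultured with compound 72 h; artemisinin (0.29 uM) and DMSO wells defined the normalization range.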

The subject of the next experiment is ATS189. Described as above. Particulars: P. falciparum in erythrocytes, SYBR Green DNA, 72 h; series mostly up to 28.7 µM. The method, boiled down: as §1
In another experiment the test system is DFO2036. The experiment is described as above. Particulars: P. falciparum in erythrocytes, SYBR Green DNA, 72 h; series mostly up to 28.7 µM. The method, boiled down: as §1
Experiment [11] can be described thus: NFAT Signaling Pathway (AID 444).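 Note: carbachol stimulus at about its EC50 of 1 µM final; % is set by controls: 0 for no effect and ±100 for the full control effect.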 The conditions noted are these: Jurkat NFAT-bla M1, carbachol, beta-lactamase ratio, 5 h; at 17.2 µM (top of the series). The method, boiled down:
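Jurkat cells carrying an NFAT-driven β-lactamase reporter and co-transfected muscarinic M1 receptor were treated with compound plus carbachol (1 uM final, an EC50 level) for 5 h at 37 °C. CCF4 loading followed for 1 h at RT; 460/530 nm ratio gave %activity.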

The target in experiment [12] is Glucocorticoid receptor (Homo sapiens) (UniProt P04150). Description: GR-GFP Redistribution (AID 450;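 active = compounds whose dose series gives a full or clear partial fitted curve of increased nuclear translocation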; note: potency is the fitted concentration of half-maximal effect). The conditions noted are these: U2OS GR-GFP nuclear translocation, laser cytometry, 2 h.
Sequence of Glucocorticoid receptor (Homo sapiens) (P04150 whole entry, looked up, the tested form may be a part): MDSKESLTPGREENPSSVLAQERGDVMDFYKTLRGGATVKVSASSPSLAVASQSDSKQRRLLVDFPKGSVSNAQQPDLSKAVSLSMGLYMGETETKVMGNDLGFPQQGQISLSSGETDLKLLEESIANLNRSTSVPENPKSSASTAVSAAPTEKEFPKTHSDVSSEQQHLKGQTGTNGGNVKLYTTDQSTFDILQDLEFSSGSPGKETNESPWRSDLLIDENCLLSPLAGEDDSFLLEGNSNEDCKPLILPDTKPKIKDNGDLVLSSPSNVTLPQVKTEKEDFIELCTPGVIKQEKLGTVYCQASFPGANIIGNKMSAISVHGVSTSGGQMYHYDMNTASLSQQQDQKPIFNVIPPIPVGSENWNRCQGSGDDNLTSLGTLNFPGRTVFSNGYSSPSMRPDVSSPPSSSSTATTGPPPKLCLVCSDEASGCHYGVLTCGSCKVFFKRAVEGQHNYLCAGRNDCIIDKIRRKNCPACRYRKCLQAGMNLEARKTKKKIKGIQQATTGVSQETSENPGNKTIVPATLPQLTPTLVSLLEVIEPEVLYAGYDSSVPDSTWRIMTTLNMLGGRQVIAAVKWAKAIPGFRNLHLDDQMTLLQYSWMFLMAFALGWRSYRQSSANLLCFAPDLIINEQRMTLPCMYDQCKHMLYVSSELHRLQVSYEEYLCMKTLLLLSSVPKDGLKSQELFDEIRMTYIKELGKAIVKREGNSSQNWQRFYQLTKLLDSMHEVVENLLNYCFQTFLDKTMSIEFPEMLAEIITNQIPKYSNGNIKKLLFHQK
Experiment [13] shares this target. Description: GR-EFC Redistribution (AID 451; calls by dose curve; note: potency is the fitted concentration of half-maximal effect). Particulars: CHO-K1 GR-EFC translocation, beta-gal luminescence, 2 h. The procedure, abridged: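 CHO-K1 cells stably expressing nuclear-localized β-gal enzyme acceptor and GR fused C-terminally to the enzyme donor fragment; ligand-driven nuclear translocation restores β-gal by complementation. Compounds titrated up to 46 uM final, 2 h at 37 °C; luminescence read.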

[14] abbreviates: measured here: cell count channel max response.
The mark [15] stands for this setting: measured here: lipid channel max response.
The mark [16] stands for this setting: at 12.8 µM (top of the series), parasite line A.
Setting [17] is: at 12.8 µM (top of the series), parasite line B.

Inconclusive results are not listed. Active and inactive are the calls of the source. Unless noted, calls come from the whole dose curve; as a rule, active = well fitted curve in either direction with a large enough effect (not every such curve was filed as active); inconclusive = small, poorly fitted or top-dose-only effect, or another doubt; inactive = flat fitted curve, though single readings scatter.

Sequence of 3',5'-cyclic-AMP phosphodiesterase 4B (Homo sapiens) (Q07343 whole entry, looked up): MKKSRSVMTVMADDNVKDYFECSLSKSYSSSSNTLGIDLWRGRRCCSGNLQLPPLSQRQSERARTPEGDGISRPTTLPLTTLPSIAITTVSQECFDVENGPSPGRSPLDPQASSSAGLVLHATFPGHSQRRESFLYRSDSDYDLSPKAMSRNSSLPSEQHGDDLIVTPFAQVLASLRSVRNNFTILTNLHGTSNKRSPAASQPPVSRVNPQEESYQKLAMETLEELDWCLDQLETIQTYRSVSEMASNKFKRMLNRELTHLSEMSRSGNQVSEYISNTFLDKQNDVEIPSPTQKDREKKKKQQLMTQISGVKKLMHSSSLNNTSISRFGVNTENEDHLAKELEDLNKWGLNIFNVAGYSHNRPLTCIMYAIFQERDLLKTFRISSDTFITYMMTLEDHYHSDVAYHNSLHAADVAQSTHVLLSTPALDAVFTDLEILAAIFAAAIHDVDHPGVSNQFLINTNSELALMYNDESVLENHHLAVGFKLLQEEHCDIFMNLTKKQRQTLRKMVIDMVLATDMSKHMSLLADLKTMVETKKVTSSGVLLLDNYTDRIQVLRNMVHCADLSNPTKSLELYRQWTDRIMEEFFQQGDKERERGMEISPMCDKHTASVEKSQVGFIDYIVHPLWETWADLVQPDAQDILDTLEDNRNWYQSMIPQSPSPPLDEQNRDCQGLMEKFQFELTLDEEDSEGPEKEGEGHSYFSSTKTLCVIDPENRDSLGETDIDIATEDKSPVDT
Sequence of Ubiquitin carboxyl-terminal hydrolase 1 (Homo sapiens) (O94782 whole entry, looked up): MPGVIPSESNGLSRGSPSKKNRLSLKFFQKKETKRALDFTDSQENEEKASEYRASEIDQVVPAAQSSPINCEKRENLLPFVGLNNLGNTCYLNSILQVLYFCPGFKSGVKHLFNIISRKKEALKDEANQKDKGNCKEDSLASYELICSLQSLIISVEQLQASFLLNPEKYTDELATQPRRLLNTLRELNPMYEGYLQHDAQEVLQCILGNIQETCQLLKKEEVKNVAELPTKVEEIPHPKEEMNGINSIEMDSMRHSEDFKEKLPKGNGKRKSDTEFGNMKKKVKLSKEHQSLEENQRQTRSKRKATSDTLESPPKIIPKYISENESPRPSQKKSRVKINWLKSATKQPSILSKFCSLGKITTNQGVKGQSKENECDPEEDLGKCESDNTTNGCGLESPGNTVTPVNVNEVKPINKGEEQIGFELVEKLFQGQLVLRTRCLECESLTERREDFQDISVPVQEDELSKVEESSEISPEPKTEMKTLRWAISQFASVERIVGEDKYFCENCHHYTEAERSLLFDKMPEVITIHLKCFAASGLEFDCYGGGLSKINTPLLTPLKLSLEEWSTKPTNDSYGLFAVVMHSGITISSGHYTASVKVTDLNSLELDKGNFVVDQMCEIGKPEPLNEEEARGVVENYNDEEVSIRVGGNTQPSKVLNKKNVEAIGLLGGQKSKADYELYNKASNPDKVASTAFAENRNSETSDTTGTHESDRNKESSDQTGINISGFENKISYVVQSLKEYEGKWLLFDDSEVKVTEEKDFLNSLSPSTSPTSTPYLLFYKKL
Sequence of Cytochrome P450 3A4 (Homo sapiens) (P08684 whole entry, looked up): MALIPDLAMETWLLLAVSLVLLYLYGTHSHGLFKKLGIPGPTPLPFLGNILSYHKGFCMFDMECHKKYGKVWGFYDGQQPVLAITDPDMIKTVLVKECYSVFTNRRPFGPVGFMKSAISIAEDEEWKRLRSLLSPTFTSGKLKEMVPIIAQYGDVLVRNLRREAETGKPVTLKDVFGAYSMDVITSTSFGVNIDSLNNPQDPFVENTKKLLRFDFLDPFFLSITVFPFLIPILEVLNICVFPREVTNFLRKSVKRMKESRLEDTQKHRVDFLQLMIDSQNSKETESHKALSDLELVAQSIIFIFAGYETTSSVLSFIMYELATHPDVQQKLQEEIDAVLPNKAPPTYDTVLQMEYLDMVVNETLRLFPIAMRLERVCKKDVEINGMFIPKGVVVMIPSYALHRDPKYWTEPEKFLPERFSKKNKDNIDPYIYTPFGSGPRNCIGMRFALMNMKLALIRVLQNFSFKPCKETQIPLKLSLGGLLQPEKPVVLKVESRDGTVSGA

On to `CC(C)N(CC[C@@](C(N)=O)(c1ccccc1)c1ccccn1)C(C)C`, for which the compound was classed as inactive in experiment [1], in experiment [3] and in experiment [4]. Besides, the Potency entry (in experiment [2]; in experiment [5]; in [6]; in [8]; in [9]; in the experiment on ATS189) was “inactive” throughout. In addition, in the experiment with DFO2036, the Potency result was “inactive”. Further, the activity change, negative = inhibition in experiment [7] is 0.14% (inactive). Further, the max response in experiment [7] (setting [14]) is -13.9%; in [7] (setting [15]), -14.1%. For the same compound, the activity, negative = inhibition in experiment [10] (at 28.7 µM (top of the series), parasite line A) is 9.42% (inactive); in experiment [10] (at 28.7 µM (top of the series), parasite line B) it was 2.7% (inactive).
For `CN(C)[C@@H]1C(=O)C(C(N)=O)=C(O)[C@]2(O)C(=O)C3=C(O)c4c(O)ccc(Cl)c4[C@](C)(O)[C@H]3C[C@@H]12`, the outcome in [1], in experiment [3] and in experiment [4] was inactive. Further, the activity change, negative = inhibition in experiment [11] was -5.59% (inactive); in experiment [7] it was 0.321% (inactive). The Potency in [12] was > 20.6 µM (inactive). For the same compound, the Potency entry (in experiment [5]; in [9]; with ATS189; with DFO2036) was “inactive” throughout. For the same compound, the max response in [7] (setting [14]) was -2.07%; in experiment [7] (setting [15]), -2.35%. In addition, the values for the activity, negative = inhibition in experiment [10] (setting [16]) and in [10] (setting [17]) were -8.57% (inactive) and -7.26% (inactive), respectively.
Consider `C[C@@H]1NCCc2cc(O)c(O)cc21`, for which the result in [1], in [3] and in [4] was inactive. Also, the activity change, negative = inhibition in experiment [11] is -2.85% (inactive); in experiment [7], -2.45% (inactive). Moreover, the Potency in [12] and in experiment [13] was > 20.6 µM (inactive) in each case. Besides, the Potency result in [5] and in experiment [8] was “inactive” throughout. The max response in [7] (setting [14]) was -9.01%; in experiment [7] (setting [15]), -11.5%.
As to `CC(=O)[C@@H]1CC[C@H]2[C@H]3CC[C@H]4C[C@@H](O)CC[C@]4(C)[C@@H]3C(=O)C[C@@]12C`, the call in experiment [1], in [3] and in experiment [4] was inactive. Moreover, the activity change, negative = inhibition in [11] is -7.61% (inactive); in experiment [7], -4.19% (inactive). Besides, the Potency entry in [5] and in experiment [8] was “inactive” in each case. For the same compound, the max response in experiment [7] (setting [14]) was -12.1%; in experiment [7] (setting [15]), -15.2%.
Take `CO[C@H]1C=C2CCN(C)[C@@H]2[C@@H]2c3cc4c(cc3C(=O)O[C@H]21)OCO4`: the outcome in experiment [1], in [3] and in [4] was inactive. The activity change, negative = inhibition is 8.91% (inactive) in experiment [11] and 0.781% (inactive) in experiment [7]. The Potency in experiment [12] and in experiment [13] was > 20.6 µM (inactive) each time. The Potency entry in experiment [5] was “inactive”. In addition, the max response in experiment [7] (setting [14]) is -13.3%; in experiment [7] (setting [15]), -11.4%.
`C[C@H]1[C@@H](O)[C@@H](C)/C=C\C=CCC\C=C/C=C\C=C/C=C[C@@H](O[C@H]2O[C@@H](C)[C@@H](O)[C@@H](N)[C@@H]2O)C[C@@H]2O[C@@](O)(C[C@@H](O)[C@H]2C(=O)O)C[C@@H](O)[C@@H](O)CC[C@@H](O)C[C@@H](O)C[C@@H](O)CC(=O)O[C@H]1C`: the call in experiment [1], in experiment [3] and in [4] was inactive. The activity change, negative = inhibition in experiment [11] was 1.26% (inactive); in experiment [7] it was -0.591% (inactive). In addition, the Potency result in [5] is “inactive”. Moreover, the max response in experiment [7] (setting [14]) stood at 5.63%; in [7] (setting [15]), 6.3%.
With `Clc1ccc([C@@H](OCCN2CCCCC2)c2ccccc2)cc1`, the Potency in [2] is 12.6 µM (active); in experiment [12], > 20.6 µM (inactive); in [13], > 20.6 µM (inactive); in the experiment on ATS189, 3.16 µM (active). Further, the activity change, negative = inhibition was -74.4% (active) in experiment [11] and -2.71% (inactive) in experiment [7]. Moreover, the call in experiment [3] and in [4] was inactive. In addition, the max response in [7] (setting [14]) is -5.28%; in experiment [7] (setting [15]), -7.74%. Besides, the Potency result (in experiment [9]; with DFO2036) was “inactive” each time. In addition, the activity, negative = inhibition in [10] (setting [16]) was -2.83% (inactive); in experiment [10] (setting [17]), -13.1% (inactive).

The values above are taken from PubChem BioAssay (NCATS).
